The source made the active and inactive calls. The calls were made as follows: active = hit-call score of the fitted dose curve at least 0.9, where 1 is the maximum; inactive = score below 0.9.
Test: APR_HepG2_CellCycleArrest_24hr: Apredica 24-hour HepG2 Assay for Cell Cycle Arrest (AID 2282905);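 also: cell cycle arrest scored as ratio of 2N to 4N nuclear DNA content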
Conditions: imaging, actives raise or lower the signal
Procedure, shortened: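 Cell cycle arrest is scored from nuclear DNA content measured by high-content imaging of Hoechst 33342-stained HepG2 cells following 24-hour treatment at ten concentrations up to 200 uM, with DMSO as baseline.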

outcome, inactive:
O=C1c2c(O)cccc2Cc2cccc(O)c21, CCCCCCCC(=O)OC, CCc1cc(C2=C(C(=O)O)N(c3ccccc3C(F)(F)F)S(=O)(=O)c3ccccc32)cc2c1OCO2, OCC(O)CO, S=c1[nH]c2ccccc2s1, CCCCCCCCCC[N+](C)(C)[O-], CN(C)CCCN1c2ccccc2Sc2ccc(Cl)cc21, COc1ccc(C(=O)Nc2nc3ccccc3c(NCc3ccccc3)c2C#N)cc1, CO[C@@H]1COCC[C@@H]1N[C@@H]1CC[C@@](C(=O)N2CCc3ncc(C(F)(F)F)cc3C2)(C(C)C)C1, CS(=O)(=O)c1ccc([C@@H](C[C@H]2CCC(=O)C2)C(=O)Nc2cnccn2)cc1Cl, Oc1ccc(O)cc1, CN(C)C(=O)NC1(c2ccccc2)CCN(CC[C@@]2(c3ccc(F)c(F)c3)CN(C(=O)c3ccccc3)CCO2)CC1, CCc1nc(N)nc(N)c1-c1ccc(Cl)cc1, CC(C)(O)c1ccc(CNC(=O)c2cccnc2Oc2ccc(F)cc2)cc1, Nc1nc(Cl)nc2c1ncn2[C@H]1C[C@H](O)[C@@H](CO)O1, CN(C)CCCN(C)CCCN(C)C

AC50, active:
COc1ccc(OC(F)(F)F)cc1CN[C@H]1CCCN[C@H]1c1ccccc1 29.2 µM, CN(C)C(=O)NC1(c2ccccc2)CCN(CCC[C@]2(c3ccc(Cl)c(Cl)c3)CCCN(C(=O)c3ccccc3)C2)CC1 24.7 µM, NCCOCCOCCN 0.998 µM

— PubChem BioAssay (EPA / NIEHS)
